Sampled rows, rich in hits. Any-hit rate of the full collection: about 3.3%.
TsaE inh – displaces an ADP probe from E. coli YjeE (TsaE). Potency, µM. purified YjeE enzyme, qHTS inhibition assay. actives 0.05% (n = 71,000). P0AF67
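Fluorescence polarization of a BODIPY Texas Red–ADP probe (2 uM) bound to purified YjeE (10 uM) was read after 15 min room-temperature incubation with compounds. Loss of polarization marks inhibitors; ADP serves as titrated control.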
TSHR agonist – agonists of human thyroid stimulating hormone receptor; Potency, µM (highest dose often 57.1 µM), most hits filed as activators; P16473; AID 926; HEK293-CNG-TSHR cells (CNG channel as cAMP sensor), membrane potential dye, cAMP; actives 0.48% (n = 73,000); active means well fitted activation curve with a large enough effect in the main read-out, with a control signal flat, not every such curve was filed as active; inconclusive means small, poorly fitted or top-dose-only effect, or a change in a side signal; inactive means no such curve, though single readings can be large or run the other way; reference of the percent scale not stated here;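 further: the control signal comes from parental cells without the receptor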
Target sequence (P16473 whole entry, looked up): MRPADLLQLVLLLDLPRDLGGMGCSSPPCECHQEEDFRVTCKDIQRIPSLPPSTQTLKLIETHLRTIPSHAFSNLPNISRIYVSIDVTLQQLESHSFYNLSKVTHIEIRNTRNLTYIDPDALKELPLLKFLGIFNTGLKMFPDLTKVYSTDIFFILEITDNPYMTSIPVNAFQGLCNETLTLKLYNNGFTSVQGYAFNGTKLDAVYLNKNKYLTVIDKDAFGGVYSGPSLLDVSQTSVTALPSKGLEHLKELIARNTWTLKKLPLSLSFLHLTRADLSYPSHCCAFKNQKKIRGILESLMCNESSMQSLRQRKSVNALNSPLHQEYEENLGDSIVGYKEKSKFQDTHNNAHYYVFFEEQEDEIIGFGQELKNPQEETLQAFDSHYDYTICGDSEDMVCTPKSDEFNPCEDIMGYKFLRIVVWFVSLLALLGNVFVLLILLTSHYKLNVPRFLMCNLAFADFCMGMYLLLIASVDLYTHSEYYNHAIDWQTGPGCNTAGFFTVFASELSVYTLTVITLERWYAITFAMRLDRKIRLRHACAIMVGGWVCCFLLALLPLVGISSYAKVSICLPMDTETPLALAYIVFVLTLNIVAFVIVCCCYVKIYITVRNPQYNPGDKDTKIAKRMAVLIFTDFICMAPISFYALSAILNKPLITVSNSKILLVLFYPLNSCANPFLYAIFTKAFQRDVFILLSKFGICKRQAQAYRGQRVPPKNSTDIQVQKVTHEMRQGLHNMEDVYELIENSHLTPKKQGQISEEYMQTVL
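HEK 293 cells stably expressing TSHR and a modified CNG channel, with CNG-only parental cells as counterscreen, were preloaded 60 min at room temperature with membrane potential dye containing 100 uM RO 20-1724. Compound exposure was 30 min, and depolarization was read as fluorescence at 590 nm.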
Hsp90 Hop PPI – changes Hsp90-Hop TPR2A binding signal, up or down; Potency, µM (highest dose often 57 µM); actives 0.44% (n = 71,000); AlphaScreen TPR2A-His6 binding biotin-Hsp90 C-terminal peptide; active means well fitted curve in either direction with a large enough effect; inconclusive means small, poorly fitted or top-dose-only effect, or another doubt
HEK293 cAMP cs – counter-screen for TSHR agonists: cAMP increase in parental HEK293. parental HEK293 CNG cAMP sensor, membrane potential fluorescence. Potency, µM (titrated, usually from 57.1 µM), actives largely listed as activators. actives 2.5% (n = 73,000). AID 938; further: nearly all actives have a fitted effect of over 55% in size
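Counterscreen for endogenous-receptor signalling: CNG-channel HEK 293 cells report cAMP rise by membrane depolarization. After 60 min dye equilibration with 100 uM RO 20-1724, compounds incubated 30 min before bottom-read fluorescence at 590 nm.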
BRCT PPI green – blocks human BRCA1 BRCT binding to phosphopeptide, green readout; P38398; BRCA1 BRCT-phosphopeptide binding, green fluorescence polarization; Potency, µM (highest dose often 76.9 µM), hits mostly inhibitors; actives 0.05% (n = 75,000); AID 875
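Compounds were incubated for 12 min at room temperature with a complex of 100 nM fluorescein-tagged pBACH1 decapeptide and 250 nM His-tagged BRCT protein. Buffer was phosphate pH 7.3 with EDTA, DTT and Tween 20. Disruption of binding lowers the polarization signal.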
BRCT PPI red – disrupts BRCA1 BRCT binding to phosphoprotein, red fluorophore readout; BRCT-phosphopeptide binding, red fluorescence polarization; Potency, µM (titrated, usually from 76.9 µM), actives largely listed as inhibitors; actives 0.03% (n = 75,000); AID 892
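Fluorescence polarization: 100 nM His-tagged BRCA1 BRCT with 100 nM TAMRA-labelled phospho-BACH1 decapeptide, phosphate buffer pH 7.3 with 150 mM NaCl, DTT, 0.01% Tween 20; 12 min RT. Binding inhibition seen as FP decrease.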
Each line names hits and unclear results; the compound was inactive in the other large screens. Unless noted, the call rests on the fitted dose curve; in most records, active means well fitted curve in the direction sought with a large enough effect; inconclusive means small, poorly fitted or top-dose-only effect, or another doubt; inactive means no such curve, though single readings can be large; an effect the other way counts as inactive or inconclusive.

CC(=O)OC[C@@H]1O[C@@H](O/N=C2/C[C@@H](O)[C@@H](O)[C@@H]3[C@@H]4C(=O)N(c5cccc(Oc6ccccc6)c5)C(=O)[C@H]4CC[C@H]23)[C@H](OC(C)=O)[C@H](OC(C)=O)[C@@H]1OC(C)=O	none (no result: TsaE inh, Hsp90 Hop PPI)
Cc1ccnc(N2CCC(C(=O)Nc3cccc(C(F)(F)F)c3)CC2)n1	TSHR agonist inconclusive, HEK293 cAMP cs 20µM
CN(Cc1ccccc1)Cc1nc2c(c(=O)n(C)c(=O)n2C)n1CCc1ccccc1	TSHR agonist inconclusive, HEK293 cAMP cs 12.6µM
Cc1nc2ncnn2c(Nc2ccc3c(c2)OCO3)c1Cc1ccccc1	TSHR agonist inconclusive, HEK293 cAMP cs 25µM
COCCn1c(C(=O)N2CCCC2)cc2c1C[C@H]1CN(C(=O)c3ccccc3)[C@@](Cc3ccc(OC)cc3)(C(=O)OC)[C@@H]21	TSHR agonist inconclusive, HEK293 cAMP cs inconclusive
CCCCn1c(NC(=O)CC)c(C#N)c2nc3ccccc3nc21	TSHR agonist inconclusive, HEK293 cAMP cs 25.1µM
N=C(C[C@@H](O)COc1ccccc1-c1ccccc1)N1CCCCC1	TSHR agonist inconclusive, HEK293 cAMP cs 31.6µM
N/C(=N\O)c1cn([C@@H]2O[C@@H](CO)[C@H](O)[C@@H]2O)c2ncnc(NO)c12	none
COc1cc(CN(C(=O)c2ccco2)c2ccc(C)cc2)ccc1O	none
COc1ccccc1CCn1c(=O)c(-c2cccs2)nc2cncnc21	TSHR agonist inconclusive, HEK293 cAMP cs inconclusive
O=C1C[C@@H](O)[C@@H](O)[C@H]2[C@@H]3C(=O)N(c4cccc(Oc5ccccc5)c4)C(=O)[C@@H]3CC[C@H]12	none (no result: TsaE inh, Hsp90 Hop PPI)
O=c1cc(-c2ccc(O)c(O)c2)oc2cc(O[C@@H]3O[C@@H](CO)[C@@H](O)[C@@H](O)[C@H]3O)cc(O)c12	none (no result: BRCT PPI green, BRCT PPI red)
Cc1ccc(C)c(-n2c(SCC(=O)Nc3nonc3C)nnc2-c2ccoc2C)c1	TSHR agonist inconclusive, HEK293 cAMP cs 25µM
Cc1ccc(C)c(-n2c(SCC(=O)Nc3nnc(C)s3)nnc2-c2ccoc2C)c1	TSHR agonist inconclusive, HEK293 cAMP cs 2.5µM
COCCn1c(=O)c(CCc2ccccc2)nc2cnc(N(C)C)nc21	TSHR agonist inconclusive, HEK293 cAMP cs inconclusive
O=C(OC1Cc2c(O)cc(O)cc2OC1c1cc(O)c(O)c(O)c1)c1cc(O)c(O)c(O)c1 (configuration not stated)	none (no result: TsaE inh, TSHR agonist, Hsp90 Hop PPI, HEK293 cAMP cs)
CCN(CC)COC(=S)S	none
CCCn1c(-c2ccc(F)cc2)nc2c(NCCN(C(C)C)C(C)C)nc(C)nc21	TSHR agonist inconclusive, HEK293 cAMP cs 13µM
NCC[C@H]1CCC[C@H](CCN)N1	none
O=C(c1ccccc1CCc1ccccc1)N1CCN(c2ccccn2)CC1	TSHR agonist inconclusive, HEK293 cAMP cs 15.8µM
N#Cc1cccc(NC(=O)N2CC3(CCN(C(=O)c4ccco4)CC3)C2)c1	none
CC(Oc1ccc(Br)cc1)C(=O)NCc1cccnc1 (configuration not stated)	none (no result: TsaE inh, Hsp90 Hop PPI)
OC(CN1CCNCC1)Cn1c2ccc(Br)cc2c2cc(Br)ccc21 (configuration not stated)	none (no result: TsaE inh, Hsp90 Hop PPI)
O=C1CC(N2CCN(C3CCc4ccccc4C3)CC2)C(=O)N1c1ccccc1 (configuration not stated)	TSHR agonist inconclusive, HEK293 cAMP cs 25.1µM
CCCn1c(SCC(=O)Nc2ccccc2-c2ccccc2)nnc1-c1ccoc1C	TSHR agonist inconclusive, HEK293 cAMP cs 16µM
Nc1nc(Cc2ccccc2)nc(Cc2ccccc2)c1-c1ccccc1	none
COc1ccc(-n2cnnc2SCC(=O)c2cc(C)n(Cc3cccs3)c2C)cc1	TSHR agonist inconclusive, HEK293 cAMP cs 25µM
CCCCOc1ccc(S(=O)(=O)n2c(C)nc3ccccc32)cc1	TSHR agonist inconclusive, Hsp90 Hop PPI inconclusive, HEK293 cAMP cs 3.2µM
COc1ccc(CCNC(=O)Cn2c(-c3nonc3N)nc3ccccc32)cc1OC	TSHR agonist inconclusive, HEK293 cAMP cs inconclusive
COc1ccc(NC(=O)CSc2nnc(-c3ccoc3C)n2CCc2ccccc2)cc1	TSHR agonist 25µM
O=c1n(Cc2cc3c(cc2Cl)OCO3)c(=O)n2n1CC[C@H]1/C(=N\OC[C@@H](O)COCc3ccco3)[C@H]3O[C@@H]3[C@@H](O)[C@@H]12	none (no result: TsaE inh, Hsp90 Hop PPI)
CN(C)CCn1c(C(=O)Nc2ccccc2)cc2ccccc21	TSHR agonist inconclusive, HEK293 cAMP cs 2µM
COc1ncc2nc(-c3ccccc3)c(=O)n(-c3ccccc3)c2n1	none
COCCn1c(SCC(=O)N2CCC(C)CC2)nc2ccccc2c1=O	TSHR agonist inconclusive, HEK293 cAMP cs 20µM
O=C(OCCN(C1=NS(=O)(=O)c2ccccc21)c1ccc(Cl)cc1)c1ccco1	TSHR agonist inconclusive, HEK293 cAMP cs 16µM
O=C(c1ccco1)N1CCC2(CCCN(c3ncccn3)C2)CC1	none
O=c1c2ccccc2nnn1CSc1nnc(COc2ccc(Cl)cc2)n1Cc1ccco1	none (no result: TSHR agonist)
c1ccc(-n2cccc2CNC2CCCCC2)cc1	TSHR agonist inconclusive, HEK293 cAMP cs 25.1µM
CCCC[C@H]1C[C@@H]1[C@@H]1N(C(C)=O)[C@H](c2cccc(OC)c2)CC12CC2	TSHR agonist inconclusive, HEK293 cAMP cs 20µM
CC(C)OC(=O)CSc1nnc(Cc2ccccc2)n1Cc1ccco1	TSHR agonist inconclusive, HEK293 cAMP cs 5µM
Cc1cc2oc(=O)cc(CN3CCC(C)CC3)c2cc1Cl	TSHR agonist inconclusive, HEK293 cAMP cs 25µM
COc1ccc(CN(C(=O)CNC(=O)c2ccco2)C(C(=O)NC2CCCC2)c2ccco2)cc1 (configuration not stated)	none
O=C1Nc2ccc(S(=O)(=O)N3CCCCCC3)c3cccc1c23	TSHR agonist inconclusive, HEK293 cAMP cs 31.6µM
Nc1nonc1-c1nc2ccccc2n1CC(=O)N1CCN(c2ccc(F)cc2)CC1	TSHR agonist inconclusive, HEK293 cAMP cs 25µM
O=C1CCc2cc(S(=O)(=O)N3CCC(C(=O)NC4CCCC4)CC3)ccc2N1	none
O=C(NC12CC3CC(CC(C3)C1)C2)N1CCN(C(=O)C2CCCO2)CC1 (configuration not stated)	none
C=CCn1c(SCC(=O)Nc2cc(C)c(Cl)cc2OC)nnc1-c1ccco1	TSHR agonist inconclusive, HEK293 cAMP cs 25µM
OC[C@@H]1O[C@H](O)[C@@H](Cl)[C@H](O)[C@@H]1O	none
CCn1c(COc2cccc(OC)c2)nnc1SCC(=O)Nc1ccccc1C(=O)OC	TSHR agonist inconclusive, HEK293 cAMP cs 16µM
COCCn1c(SCC(=O)c2ccc(CNC(C)=O)o2)nc2ccccc2c1=O	TSHR agonist inconclusive, HEK293 cAMP cs inconclusive
CC(=O)N1CCN(c2ccccc2NC(=O)c2cc(Br)ccc2Cl)CC1	TSHR agonist inconclusive, HEK293 cAMP cs 31.6µM
O=C(C1Cc2ccccc2CN1S(=O)(=O)c1ccc(F)cc1)N1CCCCCC1 (configuration not stated)	TSHR agonist inconclusive, HEK293 cAMP cs inconclusive
Cc1cc(C)c(NC(=O)CN2C(=O)NC3(CCCCC3)C2=O)c(C)c1	none
COc1cc(C2NC(=O)NC(c3ccccc3)=C2C(C)=O)ccc1OCC(=O)O (configuration not stated)	TSHR agonist inconclusive, HEK293 cAMP cs 32µM

From PubChem BioAssay
